Screening data: PubChem BioAssay, National Center for Advancing Translational Sciences (NCATS)
MCF10A rereplic – DNA re-replication induction in MCF 10a cells; MCF 10A DNA re-replication, Hoechst nuclear intensity, 48 h; Potency, µM (top dose mostly 46.1 µM), for the others: at the top dose activity, positive = re-replication, usual class: activators; 2.9% of 350,000 active; AID 624296; also: potency is read from the fitted curve at half-maximal effect; % of control where 0% means no effect; nearly all actives have a fitted effect of over 50% in size
Giardia killer – Giardia lamblia killing; Giardia lamblia trophozoite viability; 0.15% of 340,000 active; activity change, % at 7.66 µM, hits read low; in the data active = activity change below about -80%; inconclusive = between about -30% and that limit;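 also: parasites exposed to compound for two days anaerobically before the ATP read; % is scaled to controls: 0 for no effect and ±100 for the full control effect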
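Viability, read as ATP luminescence: trophozoites at 100 cells/well, compound added, 48 hrs anaerobic at 37 deg C, then 15-30 min room-temperature development before reading.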
SW480 rereplic – induces DNA re-replication in SW480 colon adenocarcinoma cells | SW480 DNA re-replication, Hoechst DNA content imaging, 48 h | Potency, µM (doses to about 46.1 µM), inactives show at the highest dose re-replication activation, most hits filed as activators | 1.8% of 340,000 active | AID 624297; also: potency is read from the fitted curve at half-maximal effect; % of control where 0% means no effect; nearly all actives have a fitted effect of over 55% in size
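Treated cells incubate 48 hr (37 C, 5% CO2), are stained 40 min with Hoechst, and nuclear fluorescence is enumerated; a rise in nuclei with high DNA signal marks re-replication.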
uPA surface inh – cell surface uPA generation inhibition; cell surface uPA generation assay, qHTS; Potency, µM (titrated, usually from 38.3 µM), without a hit: top-dose activity change, negative = inhibition, most hits filed as inhibitors; 0.31% of 330,000 active; active = well fitted inhibition curve with a large enough effect; inconclusive = small, poorly fitted or top-dose-only effect; inactive = no such curve, though single readings can be large or run the other way; tested in mouse RAW 264.7 cells; also: potency is read from the fitted curve at half-maximal effect; % is scaled to controls: 0 for no effect and ±100 for the full control effect; nearly all actives have a fitted effect of over 55% in size
* hit, by the source's call; u = inconclusive; x = no result given; [ ] = remark or other dose. Shown are actives, neighbours in structure and some others; about 4.3% of the full set was active somewhere. Unless noted, calls follow the shape of the dose curve; as a rule, active = well fitted activation curve with a large enough effect; inconclusive = small, poorly fitted or top-dose-only effect; inactive = no such curve, though single readings can be large or run the other way.

SMILES	MCF10A rereplic	Giardia killer	SW480 rereplic	uPA surface inh
CCOC(=O)c1cc([N+](=O)[O-])c([N+](=O)[O-])cc1NC(C)=O	10µM*	4	u	-14%
Cc1cc(C)cc(NC(=O)CCn2c(=O)c3cccn3c3ccccc32)c1	8.2µM*	30	-13%	u
CCOc1ccc(C(=O)Nc2nnc(SCC(=O)NCC3CCCO3)s2)cc1 (stereo unspecified)	-4%	-94*	-9%	u
CC1(C)Cc2c(sc(NC(=O)COc3cccc4ccccc34)c2C#N)C(C)(C)N1	16µM*	-24	u	2%
COc1ccc(S(=O)(=O)Nc2c(O)ccc3ccccc23)cc1OC	16µM*	-16	4%[9.22 µM]	1%
Cc1cccc(-c2nnc(SCC(=O)c3ccc(O)cc3O)n2C)c1	3%	0	1%	2%
COC(=O)C1=C[C@@H](C(=O)OC)C2C3=C(C(=O)C24CCCCC4)[C@H](C)n2c(=O)n(-c4ccccc4)c(=O)n2[C@@H]3C1 (stereo partly specified)	1%	-18	-55%[9.22 µM]	16%
O=C(O)[C@@H](O)[C@@H](O)[C@H](O)C(=O)CO	11%	x	2%	x
O=C(CCS(=O)(=O)Cc1ccccc1)Nc1ncc([N+](=O)[O-])s1	u	u	23µM*	-12%
Cc1sc2ncnc(N3CCC(C(=O)Nc4ccc(Br)cc4Br)CC3)c2c1C	18%	-19	0%	5%
COc1ccc(-c2cc(C(=O)N/N=C/c3cccnc3)c3cc(C)cc(C)c3n2)cc1	16µM*	-20	u	-3%
Cc1cccc(C)c1OC(=O)CSc1nnc(-c2ccccc2O)o1	18µM*	4	0%	x
CC[C@H](C)[C@H](NC(=O)OCc1ccccc1)C(=O)OCC(=O)N1CCN(c2ccc(F)cc2)CC1	10%	-21	-8%	-12%
CN1CCN(c2nc(NCc3ccco3)nc(N)c2[N+](=O)[O-])CC1	u	-9	13µM*	-5%
O=C(Nc1nc2cc3c(cc2s1)OCCO3)c1ccc([N+](=O)[O-])o1	5.2µM*	-89*	1.5µM*	-13%
CC(=O)Nc1ccc(S(=O)(=O)N(C)c2ccc(OCC(=O)Nc3ccccc3C(C)=O)cc2)cc1	u	-3	10%	17%
Cc1ccc(NCCC(=O)c2cccs2)cc1	u	3	0%	u
COC(=O)/C(=C1/Oc2ccc(C(C)(C)C)cc2S1)C(F)(F)F	-2%	-3	-7%	17%
Cc1nc2ccccc2c(=O)n1/N=C/c1ccc(O)c(O)c1O	-5%	-3	-8%	-16%
Cc1noc(C)c1CSCC(=O)Nc1nc2c(F)cc(F)cc2s1	20%	-16	3%	6%
COc1ccc(C(=O)Nc2ccc3ccccc3c2)cc1	-8%	u	5%	5µM*
N=c1n(CCN2CCCCC2)c2ccccc2n1CC(O)c1ccc(Cl)c(Cl)c1 (stereo unspecified)	u	10	-2%	u
O=c1cc(-c2ccccc2)[nH]c2ccc(F)cc12	2.1µM*	10	1.6µM*	0.4µM*
O=C(Cn1ncc(Cl)c(Cl)c1=O)c1ccc(Cl)cc1	9.2µM*	10	u	-7%
C[C@@]12C(=O)Nc3cc(F)ccc3C(=O)N1[C@H]1c3ccccc3OC[C@@H]1[C@@H]2c1ccccc1	29%	-12	2%	u
SMILES	MCF10A rereplic	Giardia killer	SW480 rereplic	uPA surface inh
COc1ccc(-c2cc(Cl)cc3c(=O)c4ccccc4n(C)c23)cc1F	u	10	18µM*	-6%
Cc1ccc(C(O)c2nccn2C)o1 (stereo unspecified)	5.8µM*	14	10%	-3%
Cc1ccc(NC(=O)CCNS(=O)(=O)c2ccc3[nH]c(=O)oc3c2)cc1F	-4%	-1	-19%	1%
O=C(CN1C(=O)C(=O)N(Cc2ccccc2)C1=O)Nc1cc(Cl)cc(Cl)c1	u	33	18µM*	-7%
COC(=O)c1ccc(Sc2nnnn2-c2ccccc2)c([N+](=O)[O-])c1	u	-7	10µM*	-14%
Cc1ccc(C(=O)N/N=C/c2c(O)ccc3ccccc23)cn1	24%	10	25%	u
